Laboratory results published in PubChem BioAssay AID651687 (Broad Institute, 2012).
Values joined by “and” are separate entries in the source; they are usually repeats but may differ in a detail not shown here. Equal entries are not always repeated. The campaign covered roughly 350,000 compounds. About 600 (0.17%) were called active. The sample holds actives, similar compounds and a random draw of the others, so the mix is not that of the screen.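 The calls were made as follows: active = every replicate shows inhibition of at least 40%; inconclusive = mean inhibition at least 40% but some replicate below; inactive = the rest.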 Some structures have more than one record in an assay (separate samples or runs), and their calls can disagree.

Test: compounds lowering acetylated PGC1a in cells – cell-based, U2OS, AlphaScreen, inhibitor mode, primary screen (AID 651687);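 also: 0% = neutral control wells and 100% = positive control wells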
Settings: U2OS PGC1a acetylation, AlphaScreen anti-acetyl-lysine; at 15.6 µM; stronger effect = higher value; with virally co-expressed GCN5 acetyltransferase

**Q.** Which inhibition does the source give for `CCCN(C)C[C@@H]1OCCCC[C@@H](C)Oc2ccc(NC(=O)Nc3ccc(C(F)(F)F)cc3)cc2C(=O)N([C@H](C)CO)C[C@H]1C` here?
**A.** -1.97% (inactive)

**Q.** Which inhibition does the source give for `COc1ccc(NC(=O)N2CC[C@@H]3[C@@H](CO)N(C)c4ccc(-c5cccc(F)c5)cc4[C@@H]32)cc1` here?
**A.** 10.2% (inactive)

**Q.** With `O=[N+]([O-])c1c(NCCO)cc(Sc2nc3ccccc3s2)c2nonc12` as the molecule, how does the inhibition read?
**A.** 45% (active)

**Q.** For `C[C@H]1CN([C@@H](C)CO)S(=O)(=O)c2ccc(C#CC3(O)CCCC3)cc2O[C@@H]1CN(C)C(=O)Nc1cccc(F)c1`, which inhibition is on record?
**A.** -10% (inactive)

**Q.** With `CN1c2ccc(C#Cc3ccccc3F)cc2[C@@H]2[C@@H](CCN2C(=O)Cc2cccnc2)[C@H]1CO` as the molecule, how does the inhibition read?
**A.** -8.75% (inactive)

**Q.** With `N#Cc1ccc(-c2ccc(C3[C@@H]4CN(S(=O)(=O)c5ccc(F)cc5)C[C@H]3N4)cc2)cc1` (stereo not given in full) as the molecule, how does the inhibition read?
**A.** -1.35% (inactive) and 58.1% (active)

**Q.** Which inhibition does the source give for `Cc1ccc(C(=O)N2CCN(S(=O)(=O)N3CCOCC3)CC2)cc1` here?
**A.** -14.3% (inactive)

**Q.** For `COc1ccc(S(=O)(=O)N(C)C[C@H]2Oc3ccc(NS(C)(=O)=O)cc3C(=O)N([C@H](C)CO)C[C@H]2C)cc1`, which inhibition is on record?
**A.** -5.85% (inactive)

**Q.** For `C[C@@H]1CN([C@H](C)CO)S(=O)(=O)c2ccc(-c3ccc(C(=O)N(C)C)cc3)cc2O[C@@H]1CN(C)C(=O)Nc1ccccc1F`, which inhibition is on record?
**A.** -11.4% (inactive)

**Q.** For `CN(C)C(=O)c1cccc(-c2ccc(C3[C@@H]4CN(S(=O)(=O)c5ccc(F)cc5)C[C@H]3N4)cc2)c1` (stereo not given in full), which inhibition is on record?
**A.** -5.35% (inactive) and -8.12% (inactive)

**Q.** With `CCOC(=O)c1ccc2[nH]c3c(c2c1)CCCC3NC=O` (stereo not given) as the molecule, how does the inhibition read?
**A.** 5% (inactive)

**Q.** Which inhibition does the source give for `CO[C@@H]1CN(C)C(=O)c2ccc(NS(=O)(=O)c3c(C)noc3C)cc2OC[C@H](C)NC[C@@H]1C` here?
**A.** 14.4% (inactive)

**Q.** With `C[C@@H]1CN([C@H](C)CO)C(=O)c2cc(NC(=O)c3ccccc3)ccc2O[C@@H](C)CCCCO[C@H]1CN(C)C(=O)c1ccncc1` as the molecule, how does the inhibition read?
**A.** 8.37% (inactive)

**Q.** For `O=C(C[C@H]1C=C[C@@H](NC(=O)c2cnccn2)[C@H](CO)O1)NCc1ccccc1F`, which inhibition is on record?
**A.** -3.99% (inactive)

**Q.** With `CC(C)CC#Cc1ccc2c(c1)O[C@H](CN(C)C(=O)C1CC1)[C@@H](C)CN([C@@H](C)CO)S2(=O)=O` as the molecule, how does the inhibition read?
**A.** 3.73% (inactive)

**Q.** For `CN1/C(=C\C(=O)c2oc3ccccc3c2N)C(C)(C)c2ccccc21`, which inhibition is on record?
**A.** 86.9% (active)

**Q.** With `COc1ccc(S(=O)(=O)Nc2ccc3c(c2)C(=O)N([C@H](C)CO)C[C@H](C)[C@@H](CN(C)Cc2ccccc2)OCCCC[C@@H](C)O3)cc1` as the molecule, how does the inhibition read?
**A.** -2.9% (inactive)

**Q.** Which inhibition does the source give for `O=C(C[C@H]1C[C@H]2c3cc(NC(=O)CC4CC4)ccc3O[C@H]2[C@H](CO)O1)NCc1cc(F)ccc1F` here?
**A.** -0.32% (inactive)

**Q.** With `C[C@H](CO)N1C[C@H](C)[C@H](CN(C)S(=O)(=O)c2cn(C)cn2)Oc2c(NC(=O)c3ccncc3)cccc2C1=O` as the molecule, how does the inhibition read?
**A.** -3.09% (inactive)

**Q.** For `N[C@@H](Cc1ccccc1)C(=O)N1CCOCC1`, which inhibition is on record?
**A.** -8.48% (inactive)

**Q.** For `C[C@@H]1CN([C@@H](C)CO)C(=O)c2cc(NC(=O)CCCCCC(=O)Nc3ccccc3N)ccc2O[C@@H](C)CCCCO[C@@H]1CN(C)CC1CCCCC1`, which inhibition is on record?
**A.** 3.98% (inactive)

**Q.** With `CCC(=O)N(C)C[C@H]1Oc2ncc(-c3ccc(C#N)cc3)cc2C(=O)N([C@@H](C)CO)C[C@H]1C` as the molecule, how does the inhibition read?
**A.** -11.3% (inactive)

**Q.** Which inhibition does the source give for `Clc1ccc(C[n+]2cc(-c3ccccc3)n3c2CCC3)cc1` here?
**A.** -17.2% (inactive)

**Q.** Which inhibition does the source give for `CN1CCN(CCC(=O)N/N=C/C=C2\N(C)c3ccccc3C2(C)C)CC1` here?
**A.** 17.1% (inactive)

**Q.** For `COc1ccc(C#Cc2ccc([C@H]3[C@@H](CO)N4CCCCN(S(=O)(=O)c5cn(C)cn5)C[C@H]34)cc2)cc1`, which inhibition is on record?
**A.** -2.67% (inactive)

**Q.** Which inhibition does the source give for `N=C1C(c2nc3ccccc3s2)=C(O)CN1NC(=O)c1ccc([N+](=O)[O-])cc1` here?
**A.** 100% (active)

**Q.** Which inhibition does the source give for `Cc1noc(C)c1C(=O)N(C)C[C@H]1OCc2ccccc2-c2c(n(C)c3ccccc23)C(=O)N([C@@H](C)CO)C[C@H]1C` here?
**A.** -20.6% (inactive)

**Q.** Which inhibition does the source give for `Cc1ccnc(NC(=O)c2ccc(Cl)c([N+](=O)[O-])c2)c1` here?
**A.** 3% (inactive)

**Q.** With `Cn1c2c(c(=O)n(C)c1=O)C(c1cccc(F)c1)C(C#N)=C(N)O2` (stereo not given) as the molecule, how does the inhibition read?
**A.** 80.9% (active)

**Q.** With `C[C@@H]1CN([C@@H](C)CO)S(=O)(=O)c2ccc(-c3cccc(F)c3)cc2O[C@@H]1CN(C)S(=O)(=O)c1ccccc1` as the molecule, how does the inhibition read?
**A.** 5.85% (inactive)

**Q.** For `NC(=O)N/N=C\c1cccs1`, which inhibition is on record?
**A.** 76.7% (active)

**Q.** For `CCS(=O)(=O)NCC[C@H]1CC[C@@H](NC(=O)Nc2cc(Cl)cc(Cl)c2)[C@@H](CO)O1`, which inhibition is on record?
**A.** -5.94% (inactive)

**Q.** With `C[C@@H]1CN([C@@H](C)CO)C(=O)c2cc(NC(=O)Nc3ccc4c(c3)OCO4)ccc2O[C@@H](C)CCCCO[C@H]1CN(C)C(=O)Nc1ccc(C(F)(F)F)cc1` as the molecule, how does the inhibition read?
**A.** -7.26% (inactive)

**Q.** With `C[C@@H]1CN([C@H](C)CO)C(=O)c2cccc(NS(=O)(=O)c3cn(C)cn3)c2O[C@@H]1CN(C)Cc1ccc(C(F)(F)F)cc1` as the molecule, how does the inhibition read?
**A.** -1.87% (inactive)

**Q.** For `O=C(Nc1ccc2c(c1)[C@@H]1C[C@H](CC(=O)N3CCOCC3)O[C@@H](CO)[C@@H]1O2)C1CCOCC1`, which inhibition is on record?
**A.** -6.68% (inactive)

**Q.** With `O=C(CC(F)(F)F)N1C[C@H]2[C@@H](c3ccccc31)[C@H](CO)N2C(=O)Cc1ccccc1` as the molecule, how does the inhibition read?
**A.** 9.3% (inactive)

**Q.** For `C[C@H](CO)N1C[C@H](C)[C@@H](CN(C)S(=O)(=O)c2cccs2)OCc2ccccc2-c2ccccc2C1=O`, which inhibition is on record?
**A.** -0.156% (inactive)

**Q.** Which inhibition does the source give for `O=C(C[C@@H]1CC[C@H](NC(=O)Nc2ccc3c(c2)OCO3)[C@H](CO)O1)NCc1ccccc1` here?
**A.** 2.06% (inactive)

**Q.** Which inhibition does the source give for `O=C(Cc1ccccc1)N1CC[C@H]2[C@H](CO)Nc3ccc(-c4ccccc4F)cc3[C@H]21` here?
**A.** -17.2% (inactive)

**Q.** Which inhibition does the source give for `COc1ccccc1C#Cc1cnc2c(c1)C(=O)N([C@@H](C)CO)C[C@@H](C)[C@H](CN(C)C(=O)CN(C)C)O2` here?
**A.** -1.48% (inactive)

**Q.** Which inhibition does the source give for `N#Cc1ccc(-c2ccc3c(c2)[C@H]2[C@H](CCN2Cc2ccc4c(c2)OCO4)[C@@H](CO)N3)cc1` here?
**A.** -7% (inactive)

**Q.** With `Cc1cccc(-c2ccc(C3[C@@H]4CN(C(=O)Nc5ccc(C(F)(F)F)cc5)C[C@H]3N4)cc2)c1` (stereo not given in full) as the molecule, how does the inhibition read?
**A.** 92.4% (active) and 92.8% (active)

**Q.** Which inhibition does the source give for `Cc1ccc(C)n1NC(=O)c1ccc([N+](=O)[O-])cc1` here?
**A.** 2.46% (inactive)

**Q.** Which inhibition does the source give for `CO[C@H]1CN(C)C(=O)c2ccc(NC(=O)NC(C)C)cc2OC[C@@H](C)N(C(=O)CN(C)C)C[C@H]1C` here?
**A.** 9.74% (inactive)

**Q.** For `C[C@H](CO)N1C[C@H](C)[C@H](CN(C)Cc2ccccn2)Oc2ncc(C#CCc3ccccc3)cc2C1=O`, which inhibition is on record?
**A.** -0.518% (inactive)

**Q.** With `O=C(CSC(=S)N1CCOCC1)c1ccccc1` as the molecule, how does the inhibition read?
**A.** -7.05% (inactive)

**Q.** With `Cc1ccccc1-c1ccc([C@H]2[C@@H](CO)N3C(=O)CN(C(=O)c4ccncc4)C[C@H]23)cc1` as the molecule, how does the inhibition read?
**A.** -5.89% (inactive)

**Q.** Which inhibition does the source give for `COc1ccccc1C(=O)Nc1ccc2c(c1)OC[C@@H](C)NC[C@H](C)[C@@H](OC)CN(C)C2=O` here?
**A.** -5.63% (inactive)

**Q.** With `CO[C@@H]1CN(C)C(=O)c2ccc(NS(=O)(=O)c3cn(C)cn3)cc2OC[C@H](C)N(CCC(F)(F)F)C[C@@H]1C` as the molecule, how does the inhibition read?
**A.** -2.06% (inactive)

**Q.** With `CO[C@H]1CN(C)C(=O)c2ccc(NS(C)(=O)=O)cc2OC[C@@H](C)N(Cc2ccccc2)C[C@H]1C` as the molecule, how does the inhibition read?
**A.** 4.39% (inactive)

**Q.** For `COCC(=O)Nc1ccc2c(c1)OC[C@@H](C)N(C(=O)c1cnccn1)C[C@H](C)[C@@H](OC)CN(C)C2=O`, which inhibition is on record?
**A.** -1.16% (inactive)

**Q.** With `COc1ccc(S(=O)(=O)Nc2ccc3c(c2)C(=O)N([C@H](C)CO)C[C@H](C)[C@@H](CN(C)C)OCCCC[C@H](C)O3)cc1` as the molecule, how does the inhibition read?
**A.** -0.646% (inactive) and 1.73% (inactive)

**Q.** With `COc1ccc(NC(=O)Nc2ccc3c(c2)C(=O)N([C@@H](C)CO)C[C@H](C)[C@@H](CN(C)S(=O)(=O)c2ccc(Cl)cc2)O3)cc1` as the molecule, how does the inhibition read?
**A.** -2.11% (inactive)

**Q.** With `Cc1ccc(S(=O)(=O)N[C@@H]2CC[C@@H](CCn3cc(C(C)C)nn3)O[C@H]2CO)cc1` as the molecule, how does the inhibition read?
**A.** -5.62% (inactive)

**Q.** For `N#Cc1ccc(-c2ccc(C3[C@@H]4CN(S(=O)(=O)c5ccccc5F)C[C@H]3N4)cc2)cc1` (stereo not given in full), which inhibition is on record?
**A.** -0.54% (inactive) and -4.45% (inactive)

**Q.** With `COc1ccc(NC(=O)N2CC(=O)N3[C@H](CO)[C@@H](c4ccc(-c5ccc(C)cc5)cc4)[C@H]3C2)cc1` as the molecule, how does the inhibition read?
**A.** 5.16% (inactive)

**Q.** For `CCCC(=O)Nc1ccc2c(c1)C(=O)N(C)[C@@H]1CC[C@H](CC(=O)NCCN3CCCCC3)O[C@@H]1CO2`, which inhibition is on record?
**A.** 1.12% (inactive)

**Q.** With `CCOc1ccccc1CN1CCN(C2CCC2)CC1CCO` (stereo not given) as the molecule, how does the inhibition read?
**A.** 74.8% (active)

**Q.** With `Cc1noc(C)c1NC(=O)Nc1ccc2c(c1)C(=O)N([C@@H](C)CO)C[C@H](C)[C@@H](CN(C)C(=O)Nc1ccccc1)O2` as the molecule, how does the inhibition read?
**A.** -6.84% (inactive)

**Q.** Which inhibition does the source give for `O=C(C1CCCCC1)N1C[C@@H]2N[C@H](C1)C2c1ccc(-c2cccc(F)c2)cc1` (stereo not given in full) here?
**A.** -62.3% (inactive) and -12.6% (inactive)

**Q.** Which inhibition does the source give for `CC(C)NC(=O)Nc1ccc2c(c1)C(=O)N([C@@H](C)CO)C[C@@H](C)[C@@H](CN(C)S(=O)(=O)c1ccc(F)cc1)OCCCC[C@H](C)O2` here?
**A.** -0.972% (inactive)

**Q.** Which inhibition does the source give for `CNC[C@H]1Oc2ccc(NS(=O)(=O)c3ccc(F)cc3)cc2CC(=O)N([C@H](C)CO)C[C@H]1C` here?
**A.** -12.8% (inactive)

**Q.** With `N#CC1=C(N)Oc2cc(N)ccc2C1c1ccccc1` (stereo not given) as the molecule, how does the inhibition read?
**A.** -1.66% (inactive)

**Q.** Which inhibition does the source give for `CCNC(=O)Nc1ccc2c(c1)C(=O)N(C)[C@@H]1CC[C@@H](CC(=O)NC3CCCCC3)O[C@H]1CO2` here?
**A.** 1.93% (inactive)

**Q.** Which inhibition does the source give for `COc1ccc(NC(=O)Nc2cccc3c2O[C@@H](CN(C)S(=O)(=O)c2ccc(C)cc2)[C@H](C)CN([C@@H](C)CO)C3=O)cc1` here?
**A.** 3.27% (inactive)
